Unmarked numbers belong to inactive results. Cut-off read from the data, not from the text of the source: active = remaining activity below about 50%; inactive = the rest.
Target: Phospholipase D1 (Homo sapiens) (UniProt Q13393)
Assay: cellular phospholipase D1 activity inhibition – Calu-1 cells, single concentration (AID 602144);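 note: tested at 200 nM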
Settings: cellular PLD1 activity, active compounds read low

Sequence of Phospholipase D1 (Homo sapiens) (Q13393 whole entry, looked up): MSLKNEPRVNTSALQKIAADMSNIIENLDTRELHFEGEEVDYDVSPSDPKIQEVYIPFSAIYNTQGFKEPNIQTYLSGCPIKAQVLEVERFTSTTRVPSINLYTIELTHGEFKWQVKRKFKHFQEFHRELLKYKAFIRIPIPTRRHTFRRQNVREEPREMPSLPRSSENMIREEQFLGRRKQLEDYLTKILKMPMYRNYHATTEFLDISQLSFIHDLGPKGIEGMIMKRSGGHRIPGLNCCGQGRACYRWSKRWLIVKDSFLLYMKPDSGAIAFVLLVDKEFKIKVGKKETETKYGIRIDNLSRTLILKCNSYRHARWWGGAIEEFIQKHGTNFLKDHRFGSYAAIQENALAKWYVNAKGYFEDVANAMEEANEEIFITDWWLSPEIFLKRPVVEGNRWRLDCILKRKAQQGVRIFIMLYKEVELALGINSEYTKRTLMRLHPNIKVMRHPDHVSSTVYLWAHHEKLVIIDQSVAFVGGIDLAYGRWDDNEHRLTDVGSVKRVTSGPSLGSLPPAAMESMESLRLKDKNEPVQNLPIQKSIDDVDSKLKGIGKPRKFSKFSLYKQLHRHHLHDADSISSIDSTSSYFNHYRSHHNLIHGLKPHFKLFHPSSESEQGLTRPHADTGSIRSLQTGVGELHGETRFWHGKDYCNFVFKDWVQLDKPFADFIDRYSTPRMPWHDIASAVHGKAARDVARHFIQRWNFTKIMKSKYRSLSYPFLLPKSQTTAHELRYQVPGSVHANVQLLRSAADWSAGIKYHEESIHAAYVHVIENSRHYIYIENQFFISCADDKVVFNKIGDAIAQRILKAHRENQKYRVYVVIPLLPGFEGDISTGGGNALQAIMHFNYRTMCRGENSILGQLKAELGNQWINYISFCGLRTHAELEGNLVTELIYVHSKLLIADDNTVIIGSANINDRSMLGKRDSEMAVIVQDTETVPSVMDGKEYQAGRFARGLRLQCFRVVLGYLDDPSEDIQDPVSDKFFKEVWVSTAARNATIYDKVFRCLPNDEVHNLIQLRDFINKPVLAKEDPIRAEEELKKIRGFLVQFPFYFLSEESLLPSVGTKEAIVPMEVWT
Sequence of Phospholipase D1 (Homo sapiens) (Q13393 whole entry, looked up): as above

| Compound | remaining activity |
| --- | --- |
| O=C1c2ccccc2C(=O)N1CCCN1CCC(n2c(=O)[nH]c3cc(Cl)ccc32)CC1 | 67.5% |
| Nc1cccc(Cl)c1C(=O)NCCN1CCC(n2c(=O)[nH]c3ccccc32)CC1 | 89.2% |
| C[C@@H](CN1CCC2(CCc3ccccc32)CC1)NC(=O)c1cnc2ccccc2c1 | 129% |
| CCNC(=S)NCCN1CCC(n2c(=O)[nH]c3ccccc32)CC1 | 144% |
